This passage reports outcome and AC50 results from PubChem BioAssay (EPA / NIEHS).

Results filed as inconclusive are left out. The source made the active and inactive calls. How the source made its calls: active means hit-call score of the fitted dose curve at least 0.9, where 1 is the maximum; inconclusive means response in the unintended direction; inactive means score below 0.9.

Read-out in the test: ABC Transporter (ABCB1), ABCB1 (gene 5243)
Description: CLD_ABCB1_48hr: CellzDirect (CLD) Gene Expression Assay for ABC Transporter (ABCB1) at 48 hours (AID 2283695).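 On AC50: potency for induction meaning increase of mRNA over DMSO vehicle.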 On the procedure: CLD_48hr is a cell-based, multiplexed-readout assay that uses hepatocyte, a human liver primary cell, with measurements taken at 48 hours after chemical dosing in a 96-well plate.CLD_ABCB1_48hr is one of 16 assay component(s) measured or calculated from the CLD_48hr assay. It is designed to make measurements of mRNA induction, a form of inducible reporter, as detected with chemiluminescence signals by Quantitative Nuclease Protection Assay (qNPA) technology.Data from the assay component CLD_ABCB1_48hr was analyzed at the endpoint, CLD_ABCB1_48hr, in the positive analysis fitting direction relative to DMSO as the negative control and baseline of activity. Using a type of inducible reporter, gain-of-signal activity can be used to understand changes in the reporter gene as they relate to the gene ABCB1. Furthermore, this assay endpoint can be referred to as a primary readout. To generalize the intended target to other relatable targets, this assay endpoint is annotated to the transporter intended target family, where subfamily is ABC transporter.
Human hepatocyte cultures were treated daily for two consecutive days with fresh dosing solutions containing appropriate concentrations of the 320 ToxCast chemicals (chemical identities were blinded to CellzDirect and other ToxCast collaborators), vehicle control (0.2% DMSO), and positive control inducers as summarized in Table 1. Due to the large number of treatment groups and chemicals examined, the ToxCast chemicals were divided into two groups (spanning two independent cultures of hepatocytes from separate donor preparations (Hu778: ToxCast plates 1 and 2; Hu776: ToxCast plates 3 and 4). Each preparation of human hepatocyte cultures was treated with respective vehicle control, medium only control, set of six positive controls/reference chemicals for the five hepatic receptor pathways, and a subset of eight of the ToxCast chemicals (indoxacarb, pyrithiobac-sodium, norflurazon, cyhalofop-butyl, methomyl, thiram, acetochlor, and propiconazole). These replicate data, coupled with internal replicates designed within the blinded ToxCast chemical library, provided additional data to evaluate interindividual differences between hepatocyte preparations and their potential impact on chemical profiles.Cell morphology and integrity were evaluated using phase-contrast microscopy as an indicator of hepatocyte cell health (Tyson & Green, 1987). Cultures for each treatment group (i.e., media, vehicle [0.2% DMSO], positive control inducers [multiple concentrations], and the ToxCast chemicals [multiple concentrations]) were observed and cell morphology was assessed relative to vehicle control cultures at each harvest time point (0, 6, 24, or 48 h). […] Images were evaluated at the conclusion of the study to assess changes in cell integrity and account for the effects of chemical exposure on uncharacteristic changes in concentration-dependent gene expression profiles. The results from these determinations of apparent cytotoxicity were annotated (yes/no) alongside the corresponding qNPA data for reference.At the conclusion of each treatment period, hepatocyte cultures (96-well) were washed with 1 volume of HBSS, lysed by addition of 25 ul ArrayPlate lysis buffer (HTG, Tucson, AZ), and 70 ul/well of Denaturation Oil, denatured by incubation at 95C for 10 min, and frozen at approximately -70C until analysis by nuclease protection assay (qNPA) (Roberts et al., 2007). For qNPA analysis, cell lysates were thawed at 50C for approximately 30 min, qNPA probes were added, and samples were incubated at 95C for 10 min to begin the detection process by denaturing the target RNA, dissociating the duplexes and secondary structure hybridization. At the conclusion of the hybridization period, S1 nuclease reagent was added to each sample to digest all nonprotected nucleotides at 50C for 60-90 min. […]
Regarding `Nc1c(Cl)cc([N+](=O)[O-])cc1Cl`, the outcome was inactive. `CCc1cccc(C)c1N(C(=O)CCl)C(C)COC` (stereo not given): the result was inactive. On the same count and under the same terms, the value for `CCCOCC(=Nc1ccc(Cl)cc1C(F)(F)F)n1ccnc1` was “inactive”. `CCCCN(CC)c1c([N+](=O)[O-])cc(C(F)(F)F)cc1[N+](=O)[O-]`: the call was inactive.

As for `CCNc1nc(Cl)nc(NC(C)(C)C#N)n1`, the compound was called inactive.

Consider `COP(=O)(OC)SCn1c(=O)oc2cc(Cl)cnc21`, for which the result was inactive.

`CCCCSP(=O)(SCCCC)SCCCC`: the result was inactive.

On to `CCc1cccc(CC)c1N(COC)C(=O)CCl`, for which the compound was classed as inactive. Still for that read-out and setting: the value for `CC1(C(=O)Nc2ccc(O)c(Cl)c2Cl)CCCCC1` was “inactive”; that for `CCC(CC)Nc1c([N+](=O)[O-])cc(C)c(C)c1[N+](=O)[O-]` was “inactive”; that for `CC(C)N(C(=O)SCC(Cl)=C(Cl)Cl)C(C)C` was “inactive”.

`CC[C@H](C)[C@H]1O[C@]2(C=C[C@@H]1C)C[C@@H]1C[C@@H](C/C=C(\C)[C@@H](O[C@H]3C[C@H](OC)[C@@H](O[C@H]4C[C@H](OC)[C@@H](NC)[C@H](C)O4)[C@H](C)O3)[C@@H](C)/C=C/C=C3\CO[C@@H]4[C@H](O)C(C)=C[C@@H](C(=O)O1)[C@]34O)O2`: the compound was classed as inactive. `CCOP(=S)(OCC)SCCSCC`: the compound was classed as inactive.

Regarding `CC(COc1ccc(Oc2ccccc2)cc1)Oc1ccccn1` (stereo not given), the result was inactive. As to `CSc1nc(NC(C)C)nc(NC(C)C)n1`, the result was inactive. The term AC50 denotes the concentration at which the activity in the assay is half-maximal. Take `C[Si](Cn1cncn1)(c1ccc(F)cc1)c1ccc(F)cc1`: the AC50 is 4.36 µM (active).

Take `N#CSCSC#N`: the compound was classed as inactive. Same read-out and setting: the value for `CC(C)[C@H](C(=O)O[C@H](C#N)c1cccc(Oc2ccccc2)c1)c1ccc(Cl)cc1` was “inactive”; that for `CC(Oc1cccc(Cl)c1)C(=O)O` (stereo not given) was “inactive”; that for `Nc1nc(N)nc(NC2CC2)n1` was “inactive”. The same measure, in the same setting: the value for `C#CC(C)(C)NC(=O)c1cc(Cl)cc(Cl)c1` was “inactive”; that for `COP(=O)(NC(C)=O)SC` (stereo not given) was “inactive”. On the same count and under the same terms, the value for `CON=C(C(=O)OC)c1ccccc1CON=C(C)c1cccc(C(F)(F)F)c1` was “inactive”; that for `O=c1ccc(=O)[nH][nH]1` was “inactive”. For the compound `Cc1nn(-c2cc(NS(C)(=O)=O)c(Cl)cc2Cl)c(=O)n1C(F)F`, the call was inactive. Same read-out and setting: the value for `CCOC(=O)COc1cc(-c2nn(C)c(OC(F)F)c2Cl)c(F)cc1Cl` was “inactive”; that for `FC(F)C(F)(F)OCC(Cn1cncn1)c1ccc(Cl)cc1Cl` (stereo not given) was “inactive”.

Turning to `COc1ccc(C(=CC(=O)N2CCOCC2)c2ccc(Cl)cc2)cc1OC`, the AC50 is 31 µM (active). In the case of `COc1cccc(C(=O)NN(C(=O)c2cc(C)cc(C)c2)C(C)(C)C)c1C`, the result was inactive. On to `CCC(=NOC/C=C/Cl)C1=C(O)CC(C2CCOCC2)CC1=O` (stereo not given), for which the result was inactive. `C[N+]1(C)CCCCC1`: the compound was called inactive.

Take `CC1=NNC(=O)N(/N=C/c2cccnc2)C1`: the compound was classed as inactive.

As to `CNC(=O)ON=C(SC)C(=O)N(C)C`, the compound was called inactive. On the same count and under the same terms, the value for `C#CCC1=C(C)C(OC(=O)C2C(C=C(C)C)C2(C)C)CC1=O` (stereo not given) was “inactive”.

`CCc1cnc(C2=NC(C)(C(C)C)C(=O)N2)c(C(=O)O)c1` (stereo not given): the compound was classed as inactive. The same measure, in the same setting: the value for `CC(=NC#N)N(C)Cc1ccc(Cl)nc1` was “inactive”; that for `CCOP(=O)(NC(C)C)Oc1ccc(SC)c(C)c1` (stereo not given) was “inactive”; that for `COP(=O)(OC)C(O)C(Cl)(Cl)Cl` (stereo not given) was “inactive”.

Regarding `CCOP(=S)(Oc1cnc(C(C)(C)C)nc1)OC(C)C` (stereo not given), the AC50 was 4.38 µM (active).

`CCCOc1nn(C(=O)NS(=O)(=O)c2ccccc2C(=O)OC)c(=O)n1C`: the outcome was inactive.
